Screens from PubChem.
HP1b chromo inh: blocks HP1-beta chromodomain binding to methylated histone tails. P83916. AlphaScreen HP1-beta / biotin-H3K9me3 peptide binding. Potency, µM (titrated, usually from 114 µM), for the others: at the highest dose activity change, negative = inhibition, hits mostly inhibitors. 390,000 tested, 0.56% active; further: nearly all actives have a fitted effect of over 70% in size
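Compound inhibition of the preformed complex between 50 nM HP1-beta and 50 nM biotinylated H3K9me3 peptide was read by AlphaScreen. Buffer was PBS pH 7.4 with 0.01% Tween-20. Incubations ran 30 min at room temperature, with 10 ug/mL donor/acceptor beads.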
JMJD2A Tudor inh: inhibitors of human JMJD2A Tudor domain; O75164; 390,000 tested, 4.4% active; AID 504339; AlphaScreen JMJD2A-Tudor / H3K4me3 peptide binding; Potency, µM (doses to about 114 µM), without a hit: at the highest dose activity change, negative = inhibition, usual class: inhibitors; further: on the % scale 0 is the no-effect control and ±100 the full control effect; nearly all actives have a fitted effect of over 50% in size
Target sequence (O75164 whole entry, looked up, the tested form may be a part): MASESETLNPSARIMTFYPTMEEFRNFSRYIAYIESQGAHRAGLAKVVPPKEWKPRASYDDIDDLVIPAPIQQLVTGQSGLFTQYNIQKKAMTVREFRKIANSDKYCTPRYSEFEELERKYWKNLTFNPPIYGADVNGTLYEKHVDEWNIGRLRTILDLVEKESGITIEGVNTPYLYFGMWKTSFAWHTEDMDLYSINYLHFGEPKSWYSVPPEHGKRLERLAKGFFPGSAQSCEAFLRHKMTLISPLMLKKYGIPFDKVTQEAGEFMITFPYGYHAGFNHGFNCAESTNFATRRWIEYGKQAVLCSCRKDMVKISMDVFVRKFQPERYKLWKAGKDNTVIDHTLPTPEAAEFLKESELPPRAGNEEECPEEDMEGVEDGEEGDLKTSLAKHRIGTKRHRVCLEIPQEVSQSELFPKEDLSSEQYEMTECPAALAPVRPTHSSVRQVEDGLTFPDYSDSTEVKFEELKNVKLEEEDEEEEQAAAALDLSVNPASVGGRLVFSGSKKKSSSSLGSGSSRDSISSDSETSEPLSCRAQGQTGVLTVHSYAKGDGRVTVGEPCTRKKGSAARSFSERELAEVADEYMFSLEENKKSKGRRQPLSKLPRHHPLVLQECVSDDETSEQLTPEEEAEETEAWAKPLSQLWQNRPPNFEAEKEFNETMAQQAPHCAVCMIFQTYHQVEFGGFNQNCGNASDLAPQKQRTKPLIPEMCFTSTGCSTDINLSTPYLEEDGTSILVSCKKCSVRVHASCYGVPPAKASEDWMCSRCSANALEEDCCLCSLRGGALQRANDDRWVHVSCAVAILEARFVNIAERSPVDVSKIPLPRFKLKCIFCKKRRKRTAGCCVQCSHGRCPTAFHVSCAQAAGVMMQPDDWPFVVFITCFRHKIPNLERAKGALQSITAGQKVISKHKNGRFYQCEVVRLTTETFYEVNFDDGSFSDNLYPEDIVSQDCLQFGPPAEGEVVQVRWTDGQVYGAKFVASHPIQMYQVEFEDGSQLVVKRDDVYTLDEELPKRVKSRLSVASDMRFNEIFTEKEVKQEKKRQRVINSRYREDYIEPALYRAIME
BAZ2B block: inhibitors of human BAZ2B bromodomain | Q9UIF8 | 360,000 tested, 4.4% active | AlphaScreen BAZ2B-H3K14Ac peptide displacement | Potency, µM (titrated, usually from 114 µM), without a hit: top-dose activity change, negative = inhibition, most hits filed as inhibitors; further: on the % scale 0 is the no-effect control and ±100 the full control effect; nearly all actives have a fitted effect of over 60% in size
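BAZ2B (50 nM) with biotin-H3(5-23)K14Ac peptide (50 nM) in PBS pH 7.4, 0.01% Tween-20, preformed 30 min, then compound 30 min at room temperature; top concentration 110uM. AlphaScreen streptavidin donor/nickel chelate acceptor beads (10 ug/mL final), 20 min dark, signal read.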
GLS inh: inhibitors of human glutaminase (GLS); 410,000 tested, 0.21% active; Potency, µM (top dose mostly 45.5 µM), for the others: top-dose activity change, negative = inhibition, actives largely listed as inhibitors; GLS enzymatic activity, qHTS titration; O94925; further: on the % scale 0 is the no-effect control and ±100 the full control effect
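Coupled fluorescence readout: glutamate oxidase/HRP/Amplex Red detect glutamate formed by hKGA from L-glutamine (1 mM solution added). Buffer 45 mM KH2PO4 pH 8.2, 0.02% Tween-20; reads at t0 and 30 min RT.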
G9a block: G9a (human) methyltransferase inhibition; 350,000 tested, 8.8% active; Q96KQ7; Potency, µM (titrated, usually from 102 µM), for the others: at the highest dose activity, negative = inhibition, actives largely listed as inhibitors; AID 504332; G9a H3K9 monomethylation, AlphaScreen, 2 h; further: on the % scale 0 is the no-effect control and ±100 the full control effect; nearly all actives have a fitted effect of over 75% in size
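Chemiluminescent proximity detection of H3K9 monomethylation, read after 10 min bead incubation in the dark. Reaction: 20 nM G9a, 500 nM biotin-H3K9 peptide, 20 uM SAM cofactor, 2 h, room temperature, following 15 min enzyme-compound preincubation.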
An asterisk follows results filed as active; ! = not active in a repeat; [ ] = dose if it differs, or a comment. An excerpt weighted towards active compounds, which were near 10% of everything screened. The call rests on the fitted dose curve; in most records, active means well fitted curve in the direction sought with a large enough effect; inconclusive means small, poorly fitted or top-dose-only effect, or another doubt; inactive means no such curve, though single readings can be large; an effect the other way counts as inactive or inconclusive. Potency means the concentration at half of the fitted maximal effect.

`O=C(CN1C(=O)CCC1=O)Nc1nc(-c2ccccn2)cs1` gave HP1b chromo inh 27%, JMJD2A Tudor inh 25µM*, BAZ2B block 5.6µM*, GLS inh 3% and G9a block 15%.
Screening COc1ccc(C(=O)NC(=S)Nc2nnn(C)n2)cc1 returned HP1b chromo inh -37%, JMJD2A Tudor inh 32µM*, BAZ2B block 50µM*, GLS inh 1% and G9a block 3.5µM*.
Screening S=c1[nH]nc(C2CC2c2ccc(Cl)cc2)n1-c1ccc(Cl)cc1 (centres undefined) returned HP1b chromo inh -21%, JMJD2A Tudor inh inconclusive, BAZ2B block inconclusive, GLS inh 25% and G9a block inconclusive.
`CN1CCN(c2nc3ccccc3nc2C(C#N)C(=O)OC2CCCCC2)CC1` (centres undefined) gave HP1b chromo inh -7%, JMJD2A Tudor inh -34%, BAZ2B block 56µM*, GLS inh -4% and G9a block inconclusive.
`O=C(N/N=C/c1ccc(-c2ccccc2Cl)o1)c1ccccc1` gave HP1b chromo inh 30%, JMJD2A Tudor inh -2%, BAZ2B block -17%, GLS inh 0% and G9a block 4%.
`O=C(O)c1ccc(N/N=C/c2ccc(-c3ccccc3Cl)o2)cc1` gave HP1b chromo inh 1%, JMJD2A Tudor inh -11%, BAZ2B block -31%, GLS inh -10% and G9a block 56µM*.
For O=C(NCC1(c2ccccc2)CCCC1)C(=O)Nc1cccc(Br)c1 the results were HP1b chromo inh 45%, JMJD2A Tudor inh 12%, BAZ2B block 4%, GLS inh -3% and G9a block -2%[59 µM].
For N#C/C(=C\c1ccc(O)c(O)c1)C(=O)Nc1cccc2ncccc12 the results were HP1b chromo inh -8%, JMJD2A Tudor inh inconclusive, BAZ2B block inconclusive, GLS inh 13% and G9a block 8.9µM*.
For CC(C)(C)c1ccc(OCCNC(=O)c2ncn[nH]2)cc1 the results were HP1b chromo inh 34%, JMJD2A Tudor inh 5%, BAZ2B block 11µM*, GLS inh 0% and G9a block -5%.
For O=C(C(Cl)c1ccccc1)N1CCOCC1 (centres undefined) the results were HP1b chromo inh -11%, JMJD2A Tudor inh -18%, BAZ2B block 30%, GLS inh 4% and G9a block 22µM*.
Screening COc1ccc(N2CCN(C(=O)c3csc4ccccc34)CC2)cc1 returned HP1b chromo inh -25%, JMJD2A Tudor inh inconclusive, BAZ2B block -30%, GLS inh 26% and G9a block 20µM*.
CC1CCN(S(=O)(=O)c2ccc(C(=O)Nc3nnc(C4CC4)o3)cc2)CC1 was read as HP1b chromo inh 57%, JMJD2A Tudor inh 1%, BAZ2B block 50µM*, GLS inh -1% and G9a block 26%.
Screening O=C1S/C(=C\c2ccccc2)C(=O)N1CC(O)Cn1c2ccccc2c2ccccc21 (centres undefined) returned HP1b chromo inh 25%, JMJD2A Tudor inh -3%, BAZ2B block -12%, GLS inh 0% and G9a block -19%[59 µM].
O=C(CCS(=O)(=O)c1ccc(Br)cc1)Nc1ccc(Br)cc1F was read as HP1b chromo inh -25%, JMJD2A Tudor inh -35%[57.1 µM], BAZ2B block 50µM*, GLS inh -2% and G9a block inconclusive.
For O=[N+]([O-])c1cccc(/C=N\N2CCN(Cc3ccccc3Cl)CC2)c1 the results were HP1b chromo inh inconclusive, JMJD2A Tudor inh 45µM*, BAZ2B block 35µM*, GLS inh -3% and G9a block 10µM*.
Screening COc1ccc(C(=O)N2CCCC(Nc3ccc(C)c(C)c3)C2)cc1F (centres undefined) returned HP1b chromo inh inconclusive, JMJD2A Tudor inh inconclusive, BAZ2B block 2%, GLS inh -5% and G9a block 10%.
For O=C(O)C(O)C(O)C(O)C(O)C(=O)O (centres undefined) the results were GLS inh -6% and G9a block -2%[2.33 µM].
For O=C(Nc1c(F)cc(F)cc1Br)c1cc(S(=O)(=O)N2CCN(c3ccccn3)CC2)ccc1F the results were HP1b chromo inh 28%, JMJD2A Tudor inh inconclusive, BAZ2B block inconclusive, GLS inh -1% and G9a block 50µM*.
For CCc1nc2ccc(C(=O)Nc3cccc(NS(C)(=O)=O)c3)cn2c1N(C)CCN1CCOCC1 the results were GLS inh 30%.
For O=C1N=C(N2CCN(c3ccccc3)CC2)S/C1=C/c1cccs1 the results were HP1b chromo inh -1%, JMJD2A Tudor inh -25%, BAZ2B block -33%, GLS inh -16% and G9a block -20%[59 µM].
COc1ccc(NC(=S)N(CCC(C)C)C2CCN(C(C)C)CC2)cc1 was read as HP1b chromo inh 73%, JMJD2A Tudor inh -24%, BAZ2B block -2%, GLS inh 19% and G9a block -50%.
CCOCCn1c(N2CCCC2)nc2c1c(=O)n(C)c(=O)n2C was read as HP1b chromo inh 35%, JMJD2A Tudor inh -8%, BAZ2B block 4%, GLS inh -7% and G9a block 71µM*.
Screening O=c1ccc(-c2ccc([N+](=O)[O-])cc2)nn1-c1ccccc1 returned HP1b chromo inh 21%, JMJD2A Tudor inh -6%, BAZ2B block 0%, GLS inh 7% and G9a block 2%.
Screening COc1ccc(N2CCN(c3oc(Cc4cccc5ccccc45)nc3C#N)CC2)cc1 returned HP1b chromo inh inconclusive, JMJD2A Tudor inh inconclusive, BAZ2B block 4µM*, GLS inh 24% and G9a block 7%[0.0925 µM].
CC(=O)NC(c1ccccc1)c1nc(-c2cccc(CO)c2)cs1 (centres undefined) was read as GLS inh 3%.
`C[C@@H]1CCN(C(=O)[C@H](CCCNC(=N)N)NS(=O)(=O)c2cccc3c2NC[C@H](C)C3)[C@@H](C(=O)O)C1` gave GLS inh 20% and G9a block 30%[59 µM].
CN(C)C(CNC(=O)c1cc(S(=O)(=O)N(C)Cc2ccccc2)ccc1Cl)c1ccco1 (centres undefined) was read as HP1b chromo inh 1%, JMJD2A Tudor inh -24%, BAZ2B block -5%, GLS inh -2% and G9a block 28%[2.33 µM].
For CCNc1ncc2nc(CCc3ccccc3)c(=O)n(C[C@H]3CCCO3)c2n1 the results were G9a block -1%[0.501 µM].
Screening COC(=O)Cc1ccc(NC(=O)c2ccc(Br)o2)cc1 returned HP1b chromo inh 42%, JMJD2A Tudor inh -9%, BAZ2B block -1%, GLS inh -1% and G9a block -29%[12.7 µM].
`COc1ccccc1C(=O)Nc1ccc(N2CCN(S(C)(=O)=O)CC2)cc1` gave HP1b chromo inh 44%, JMJD2A Tudor inh -9%, BAZ2B block 4%, GLS inh 31% and G9a block inconclusive.
COc1ccc(Nc2ccc(OC)cc2)cc1 was read as HP1b chromo inh 40µM*, JMJD2A Tudor inh 50µM*, BAZ2B block 20µM* and GLS inh 30%.
For CCn1c(C)nnc1SCC(=O)Nc1cccc(C(F)(F)F)c1 the results were HP1b chromo inh 6%, JMJD2A Tudor inh -16%, BAZ2B block 1% and GLS inh 3%.
Screening CN(C)c1ccc(C(=C2C=CC(=[N+](C)C)C=C2)c2ccccc2)cc1 returned GLS inh 26% and G9a block 11µM*.
